Reference: the supplement of paper PMC10849652
The full data set covers some 8,800 targets. This sample favours those with a hit. About 0.5% of all pairs of compound and target were hits. A number with no mark means an inactive call.

Key:
Assay in all cases: log2 fold change, soluble protein after heating vs DMSO (PISA); higher = thermal stabilisation; K562 lysate, 10 uM; active = over 0.2 and 3.5 SD of the protein, either way, in both replicates (recomputed)
[1] = compound: C1=CC=C(C=C1)[C@H](COC2=CC3=C(C=C2)NC(=O)N3)NC(=O)C4=CC=CN(C4=O)CC5=CC(=C(C=C5)F)F
Outline: (§1)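 Pellets of K562 cells were dounce-homogenised in PBS pH 7.4 with 1 mM MgCl2, and the crude extract was held at 1 mg/mL protein for a 30 min treatment with 10 μM compound. Aliquots were heated for 3 min over 48°C-58°C and pooled before NP-40 was added to 0.5% at 4°C. The supernatant from 21,000xg for 90 min was quantified by TMTpro 16plex LC-MS/MS with channel sums equalised. Values are reported from duplicates as log-two fold change in thermal stability relative to solvent controls.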

[2] = compound: CC1=C(SC2=C1C(=N[C@H](C3=NN=C(N32)C)CC(=O)N)C4=CC=C(C=C4)Cl)C
Outline: as §1

[3] = compound: CC1=C2C(=CC=C1)N=C(N(C2=O)C3=CC=CC=C3C)CN4C=NC5=C(N=CN=C54)N
Outline: as §1

[4] = compound: Cc1sc2c(c1C)C(c1ccc(Cl)cc1)=N[C@@H](CC(=O)OC(C)(C)C)c1nnc(C)n1-2
Outline: as §1

[5] = compound: c1ccc([C@@H]2C[C@H]2NC2CCNCC2)cc1
Outline: as §1

UniProt Q29RF7, sequence (Q29RF7 whole entry, looked up): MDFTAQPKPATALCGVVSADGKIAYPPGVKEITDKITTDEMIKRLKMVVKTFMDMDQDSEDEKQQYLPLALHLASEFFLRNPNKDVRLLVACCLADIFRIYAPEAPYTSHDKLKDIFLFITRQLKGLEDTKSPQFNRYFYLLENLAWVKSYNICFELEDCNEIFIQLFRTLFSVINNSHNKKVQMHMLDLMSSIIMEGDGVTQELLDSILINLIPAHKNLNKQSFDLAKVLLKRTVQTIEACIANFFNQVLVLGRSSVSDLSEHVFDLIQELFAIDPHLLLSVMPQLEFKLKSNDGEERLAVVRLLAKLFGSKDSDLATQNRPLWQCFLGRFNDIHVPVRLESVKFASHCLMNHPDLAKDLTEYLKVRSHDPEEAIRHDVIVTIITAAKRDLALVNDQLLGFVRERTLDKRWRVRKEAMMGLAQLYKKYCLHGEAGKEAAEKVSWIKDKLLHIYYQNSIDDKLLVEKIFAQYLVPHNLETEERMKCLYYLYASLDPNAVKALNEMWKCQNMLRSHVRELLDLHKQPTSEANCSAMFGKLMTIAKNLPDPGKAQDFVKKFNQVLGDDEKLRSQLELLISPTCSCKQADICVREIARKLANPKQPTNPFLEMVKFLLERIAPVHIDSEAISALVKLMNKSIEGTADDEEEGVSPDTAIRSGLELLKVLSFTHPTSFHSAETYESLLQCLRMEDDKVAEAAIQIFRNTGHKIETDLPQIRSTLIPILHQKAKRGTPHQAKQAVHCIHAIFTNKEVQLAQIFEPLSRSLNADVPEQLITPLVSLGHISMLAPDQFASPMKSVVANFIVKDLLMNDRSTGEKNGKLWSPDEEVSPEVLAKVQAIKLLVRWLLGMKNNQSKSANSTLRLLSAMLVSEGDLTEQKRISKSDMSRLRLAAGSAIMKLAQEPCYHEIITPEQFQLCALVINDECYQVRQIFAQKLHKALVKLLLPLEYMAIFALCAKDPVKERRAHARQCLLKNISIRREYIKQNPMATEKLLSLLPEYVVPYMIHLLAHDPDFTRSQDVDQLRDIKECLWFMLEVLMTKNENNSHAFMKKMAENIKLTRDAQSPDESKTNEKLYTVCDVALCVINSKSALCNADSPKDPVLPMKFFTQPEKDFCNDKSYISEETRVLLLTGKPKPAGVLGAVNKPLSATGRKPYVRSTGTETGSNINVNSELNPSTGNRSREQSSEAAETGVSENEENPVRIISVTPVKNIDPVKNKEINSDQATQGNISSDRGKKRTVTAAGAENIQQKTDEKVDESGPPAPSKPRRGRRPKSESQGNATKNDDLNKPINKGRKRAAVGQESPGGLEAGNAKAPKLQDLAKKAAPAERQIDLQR
UniProt Q9HAU0, sequence (Q9HAU0 whole entry, looked up): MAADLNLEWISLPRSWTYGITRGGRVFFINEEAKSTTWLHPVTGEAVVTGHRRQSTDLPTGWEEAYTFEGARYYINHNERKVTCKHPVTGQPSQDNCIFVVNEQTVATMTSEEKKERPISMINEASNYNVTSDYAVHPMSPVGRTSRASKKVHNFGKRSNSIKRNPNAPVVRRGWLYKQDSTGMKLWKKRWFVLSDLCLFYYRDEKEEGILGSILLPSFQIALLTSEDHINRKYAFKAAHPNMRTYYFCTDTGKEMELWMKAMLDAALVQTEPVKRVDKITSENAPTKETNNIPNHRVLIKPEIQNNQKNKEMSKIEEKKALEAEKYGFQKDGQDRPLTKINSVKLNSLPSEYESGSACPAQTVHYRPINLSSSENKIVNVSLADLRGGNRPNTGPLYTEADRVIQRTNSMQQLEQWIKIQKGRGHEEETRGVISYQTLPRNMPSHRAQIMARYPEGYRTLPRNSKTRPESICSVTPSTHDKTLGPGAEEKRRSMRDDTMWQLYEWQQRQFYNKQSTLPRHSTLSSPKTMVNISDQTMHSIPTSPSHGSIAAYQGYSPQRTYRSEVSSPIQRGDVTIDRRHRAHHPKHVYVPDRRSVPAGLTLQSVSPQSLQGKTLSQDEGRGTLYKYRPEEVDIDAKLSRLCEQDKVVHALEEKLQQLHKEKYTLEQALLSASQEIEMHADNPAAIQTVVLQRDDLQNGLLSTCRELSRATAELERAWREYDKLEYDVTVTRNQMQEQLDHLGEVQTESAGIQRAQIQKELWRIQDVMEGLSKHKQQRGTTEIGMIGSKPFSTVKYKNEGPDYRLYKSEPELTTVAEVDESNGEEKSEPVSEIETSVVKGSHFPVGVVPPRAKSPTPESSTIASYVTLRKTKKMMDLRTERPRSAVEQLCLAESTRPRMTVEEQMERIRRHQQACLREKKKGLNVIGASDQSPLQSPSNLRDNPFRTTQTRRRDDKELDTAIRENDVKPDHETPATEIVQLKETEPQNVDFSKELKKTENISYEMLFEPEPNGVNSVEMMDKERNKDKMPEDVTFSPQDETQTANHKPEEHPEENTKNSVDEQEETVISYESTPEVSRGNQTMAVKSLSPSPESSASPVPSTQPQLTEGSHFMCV
UniProt Q9UHX1, sequence (Q9UHX1 whole entry, looked up): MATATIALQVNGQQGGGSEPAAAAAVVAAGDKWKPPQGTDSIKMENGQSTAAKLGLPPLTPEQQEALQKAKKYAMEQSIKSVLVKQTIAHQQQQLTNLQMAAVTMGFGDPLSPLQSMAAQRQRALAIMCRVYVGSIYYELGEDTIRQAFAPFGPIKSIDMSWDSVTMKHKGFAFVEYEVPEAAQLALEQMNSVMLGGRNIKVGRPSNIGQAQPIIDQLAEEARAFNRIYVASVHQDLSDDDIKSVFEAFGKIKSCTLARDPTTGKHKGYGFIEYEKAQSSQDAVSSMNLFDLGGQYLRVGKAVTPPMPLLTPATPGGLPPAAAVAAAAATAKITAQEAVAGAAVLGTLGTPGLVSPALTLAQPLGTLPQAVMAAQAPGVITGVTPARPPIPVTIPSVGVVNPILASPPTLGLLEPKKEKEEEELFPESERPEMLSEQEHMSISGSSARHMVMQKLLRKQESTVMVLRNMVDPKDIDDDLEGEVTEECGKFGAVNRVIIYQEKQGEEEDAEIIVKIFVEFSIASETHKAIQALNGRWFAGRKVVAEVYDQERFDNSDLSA
UniProt Q05397, sequence (Q05397 whole entry, looked up): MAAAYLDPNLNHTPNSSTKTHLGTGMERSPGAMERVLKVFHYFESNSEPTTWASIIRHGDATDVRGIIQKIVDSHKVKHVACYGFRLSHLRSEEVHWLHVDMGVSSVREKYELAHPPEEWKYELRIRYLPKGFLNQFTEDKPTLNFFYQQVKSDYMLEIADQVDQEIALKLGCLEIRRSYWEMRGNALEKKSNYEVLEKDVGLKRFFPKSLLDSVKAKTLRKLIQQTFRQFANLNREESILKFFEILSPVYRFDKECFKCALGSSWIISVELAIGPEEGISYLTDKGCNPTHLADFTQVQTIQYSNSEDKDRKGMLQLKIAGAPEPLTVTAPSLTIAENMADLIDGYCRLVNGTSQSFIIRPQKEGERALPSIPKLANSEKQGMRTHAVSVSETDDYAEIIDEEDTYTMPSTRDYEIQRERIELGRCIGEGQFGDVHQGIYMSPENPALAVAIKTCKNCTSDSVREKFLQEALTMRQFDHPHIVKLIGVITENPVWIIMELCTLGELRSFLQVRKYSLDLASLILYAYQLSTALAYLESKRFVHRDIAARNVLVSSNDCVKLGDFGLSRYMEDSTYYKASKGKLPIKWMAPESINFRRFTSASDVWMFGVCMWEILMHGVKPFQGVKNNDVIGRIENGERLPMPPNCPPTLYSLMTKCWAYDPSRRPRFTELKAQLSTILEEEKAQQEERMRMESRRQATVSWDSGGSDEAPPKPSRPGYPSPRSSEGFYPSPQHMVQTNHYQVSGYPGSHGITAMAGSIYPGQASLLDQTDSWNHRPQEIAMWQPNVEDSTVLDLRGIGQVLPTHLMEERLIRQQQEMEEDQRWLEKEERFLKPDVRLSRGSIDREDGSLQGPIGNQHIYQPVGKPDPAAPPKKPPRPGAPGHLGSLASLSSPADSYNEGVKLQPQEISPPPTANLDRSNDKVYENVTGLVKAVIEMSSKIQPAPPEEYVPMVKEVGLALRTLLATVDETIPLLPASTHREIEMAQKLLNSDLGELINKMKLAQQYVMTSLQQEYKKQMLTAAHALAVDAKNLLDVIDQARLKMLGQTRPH
UniProt Q9BSG0, sequence (Q9BSG0 whole entry, looked up): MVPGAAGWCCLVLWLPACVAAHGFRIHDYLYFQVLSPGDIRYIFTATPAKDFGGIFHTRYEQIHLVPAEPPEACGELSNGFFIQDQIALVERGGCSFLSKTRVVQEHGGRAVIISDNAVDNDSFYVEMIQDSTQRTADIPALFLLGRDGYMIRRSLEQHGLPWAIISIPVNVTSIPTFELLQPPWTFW
UniProt Q9Y570, sequence (Q9Y570 whole entry, looked up): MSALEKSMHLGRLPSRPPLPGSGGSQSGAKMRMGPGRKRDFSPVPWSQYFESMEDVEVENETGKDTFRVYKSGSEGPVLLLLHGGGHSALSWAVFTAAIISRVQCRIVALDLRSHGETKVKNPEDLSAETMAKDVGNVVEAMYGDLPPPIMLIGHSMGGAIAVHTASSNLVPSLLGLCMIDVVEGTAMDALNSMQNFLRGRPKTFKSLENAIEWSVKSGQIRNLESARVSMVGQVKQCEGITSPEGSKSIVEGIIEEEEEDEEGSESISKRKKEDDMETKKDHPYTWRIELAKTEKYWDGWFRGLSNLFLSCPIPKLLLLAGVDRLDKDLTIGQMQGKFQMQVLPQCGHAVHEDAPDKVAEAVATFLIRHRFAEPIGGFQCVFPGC
UniProt Q99541, sequence (Q99541 whole entry, looked up): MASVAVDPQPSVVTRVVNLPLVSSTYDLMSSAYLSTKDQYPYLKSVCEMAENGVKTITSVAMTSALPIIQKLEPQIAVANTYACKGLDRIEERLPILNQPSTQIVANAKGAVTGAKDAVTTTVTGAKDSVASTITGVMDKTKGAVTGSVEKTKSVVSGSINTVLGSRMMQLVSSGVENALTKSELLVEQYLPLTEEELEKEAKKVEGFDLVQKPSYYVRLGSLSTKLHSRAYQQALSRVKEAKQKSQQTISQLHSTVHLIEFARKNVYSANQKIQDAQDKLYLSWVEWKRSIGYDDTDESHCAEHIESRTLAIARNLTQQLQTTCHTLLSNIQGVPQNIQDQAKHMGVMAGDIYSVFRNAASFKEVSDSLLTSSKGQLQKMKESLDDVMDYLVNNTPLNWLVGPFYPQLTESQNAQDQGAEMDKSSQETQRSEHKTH

Target	log2 fold change [1]	log2 fold change [2]	log2 fold change [3]	log2 fold change [4]	log2 fold change [5]
PI4K2A (UniProt Q9BTU6)	0.028	0.056	-0.007	-0.002	0.001
POLD3 (UniProt Q15054)	-0.004	0.002	0.019	0	0.034
PIP5K1A (UniProt Q99755)	-0.058	0.067	–	0.059	-0.096
PLIN2 (UniProt Q99541)	-0.138	0.015	0.021	-0.018	0.014
PCBP2 (UniProt F8VRH0)	–	–	–	–	0.232
PTPN23 (UniProt Q9H3S7)	-0.033	0.011	0.007	0.024	0
POM121C (UniProt A8CG34)	0.058	0.042	–	–	-0.02
PDS5A (UniProt Q29RF7)	-0.049	-0.031	0.017	-0.011	0.019
PLEKHA5 isoform 6 (UniProt Q9HAU0)	0	-0.112	-0.06	-0.013	0.045
PRADC1 (UniProt Q9BSG0)	0.267	0.021	–	-0.029	0.018
PDIA4, A0A499FI48	–	–	–	0.083	0.564
PIAS2 (UniProt O75928)	–	–	0.001	0.046	–
PPME1 (UniProt Q9Y570)	0.057	-0.02	–	0.06	–
PRPH isoform 2 (UniProt P41219)	0.002	-0.006	0.03	-0.059	0.119
PREP (UniProt H0Y5Y0)	–	–	–	–	0.086
POLB (UniProt P06746)	-0.02	-0.005	0.028	0.041	0.021
PHKG1 isoform 2 (UniProt Q16816)	–	–	-0.375	-0.054	-0.493
POLR2F (UniProt U3KPV3)	–	–	–	-0.113	–
PHACTR4 isoform 2 (UniProt Q8IZ21)	0.03	0	0.014	0.028	0.264
PFN3 (UniProt P60673)	–	–	0.072	–	-0.004
PHGDH, A0A286YFE1	0.061	-0.111	–	-0.095	–
PRG4 (UniProt Q92954)	0.03	-0.081	–	-0.059	-1.18 (active)
PUF60 isoform 2 (UniProt Q9UHX1)	0.091	0.109	0.035	–	0.238
PTK2 isoform 2 (UniProt Q05397)	0.07	0.081	–	-0.324	–
PELO (UniProt Q9BRX2)	-0.014	0.05	0.034	0.087	0.27
PI4KB (UniProt Q9UBF8)	0.022	-0.006	-0.019	-0.005	0.002
PNPLA4 (UniProt P41247)	–	–	-0.009	0.201	-0.019
PFN1 (UniProt I3L3D5)	0.007	0.065	–	–	0.164
